The values below come from PubChem BioAssay AID504853 (Southern Research Specialized Biocontainment Screening …, 2011).

Entries with a potency or affinity are not part of this list. Calls of active or inactive are those of the source. The rule behind the calls is not given here.

The assay is described as follows: HepG2 cell cytotoxicity, dose response, cytotoxicity control, set 3 (AID 504853). The following applies: series mostly up to 50 µM.
As to `Cc1nc(SCC(=O)NC2CCCC2)[nH]c(=O)c1C`, the molecule was called inactive.
As for `NC(=O)CSc1nc2ccccc2c(=O)[nH]1`, the entry is “inactive”; as for `Cc1ccc(NC(=O)COC(=O)CCc2c[nH]c3ccccc23)cc1[N+](=O)[O-]`, “inactive”; as for `Cc1nc(SCC(=O)N(C)c2ccccc2)[nH]c(=O)c1C`, “inactive”.
Take `CN1CCC(NC(=O)CSc2nc3ccccc3c(=O)[nH]2)CC1`: the molecule was called inactive.
As for `O=c1[nH]c(=S)[nH]c2ccccc12`, the entry is “inactive”; as for `Cc1cc(=O)[nH]c(SCC(=O)NC2CCCCC2)n1`, “inactive”; as for `Cc1nc(SCc2ccccc2Cl)[nH]c(=O)c1C`, “inactive”.
With `CCSc1nc(C)c(C)c(=O)[nH]1`, the molecule was called inactive.
The entry for `O=C(CSc1ncccn1)NC1CCCCC1` is “inactive”.
The entry for `Cc1ccc(NC(=O)CSc2nc3ccccc3c(=O)[nH]2)cc1Cl` is “inactive”.
The entry for `CCOC1OC(=O)C(Cl)=C1Nc1ccccc1C` (stereo unspecified) is “inactive”.
Turning to `Cc1nc(SCC(N)=O)[nH]c(=O)c1C`, the outcome was inactive.
Turning to `O=C(CSc1nc2ccccc2c(=O)[nH]1)NC1CCCCC1`, the molecule was classed as inactive.
As for `O=C(CSc1ccccn1)NC1CCCCC1`, the entry is “inactive”; as for `Cc1cccc(/C=C/C(=O)c2ccc([N+](=O)[O-])o2)c1`, “inactive”; as for `Cc1nc(SCC(=O)NCCC(C)C)[nH]c(=O)c1C`, “inactive”.
As for `O=C(CSc1nc2ccccc2c(=O)[nH]1)NCc1ccc(Cl)cc1`, the entry is “inactive”; as for `CC(Sc1nc2ccccc2c(=O)[nH]1)C(=O)NC1CCCCC1` (stereo unspecified), “inactive”; as for `CCC(Sc1nc2ccccc2c(=O)[nH]1)C(=O)Nc1cccc(OC)c1` (stereo unspecified), “inactive”.
For the molecule `CCC(Sc1nc2c(c(=O)[nH]1)CCC2)C(=O)Nc1cccc(OC)c1` (stereo unspecified), the molecule was called inactive.
As for `CN(C)C(=O)CSc1nc2ccccc2c(=O)[nH]1`, the outcome was inactive.
For the molecule `CN(C(=O)CSc1nc2ccccc2c(=O)[nH]1)C1CCCCC1`, the result was inactive.
As for `O=C(CSc1nc2ccccc2c(=O)[nH]1)NC1CCCC1`, the entry is “inactive”; as for `Cn1c(SCC(=O)NC2CCCCC2)nc2ccccc2c1=O`, “inactive”; as for `O=c1[nH]c(SCc2ccccc2Cl)nc2c1CCCC2`, “inactive”.
